Only some compounds are listed: those with a hit (about 19% of all), similar ones and a draw of the others.
TDP1 cell noCPT: qHTS for Inhibitors of human tyrosyl-DNA phosphodiesterase 1 (TDP1): qHTS in cells in absence of CPT. Potency, µM (series often up to 46.2 µM), inactives show at the top dose activity change, negative = growth inhibition, most hits filed as inhibitors. AID 686978, 2013. DT40 Tdp1-/- hTDP1 cells, no CPT, ATP luminescence, 48 h. 420,000 tested, 15% active; note: potency is the fitted concentration of half-maximal effect; nearly all actives have a fitted effect of over 55% in size
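DT40 Tdp1-/-;hTDP1 cells, no CPT (DMSO vehicle only), 400 cells/well; compounds pin-transferred; ≥48 hr, 37 °C; CellTiter-Glo 30 min RT dark, luminescence read.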
TDP1 cell CPT: growth inhibition of DT40 Tdp1-/-;hTDP1 cells with camptothecin (screen for TDP1 inhibitors). chicken DT40 Tdp1-/-;hTDP1 cells + 20 nM CPT, ATP luminescence, 48 h. Potency, µM (highest dose often 46.2 µM), for the others: at the top dose activity change, negative = growth inhibition, usual class: inhibitors. 420,000 tested, 12% active. AID 686979; note: potency is the fitted concentration of half-maximal effect; nearly all actives have a fitted effect of over 55% in size
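Chicken DT40 Tdp1-/- cells stably complemented with human TDP1 were seeded at 400 cells/well in medium containing 20 nM camptothecin, exposed to pin-transferred compounds, and grown at 37 °C for at least 48 hr. Viability was read as ATP luminescence.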
uPA generation: inhibitors of cell surface uPA generation; cell surface uPA generation assay, qHTS; Potency, µM (top dose mostly 38.3 µM), without a hit: at the top dose activity change, negative = inhibition, hits mostly inhibitors; 330,000 tested, 0.31% active; active = well fitted inhibition curve with a large enough effect; inconclusive = small, poorly fitted or top-dose-only effect; inactive = no such curve, though single readings can be large or run the other way; tested in mouse RAW 264.7 cells; note: potency is the fitted concentration of half-maximal effect; nearly all actives have a fitted effect of over 55% in size
HT1080 IDH1KD tx: HT-1080 IDH1 knockdown cell toxicity (counter line) | HT-1080 IDH1 knockdown viability, ATP luminescence, 48 h | Potency, µM (highest dose often 46.1 µM), inactives show top-dose activity, negative = toxicity, actives largely listed as cytotoxic | 360,000 tested, 2% active | AID 686971;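 note: potency is the fitted concentration of half-maximal effect; 0% = DMSO wells and -100% = cell-free medium wells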
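IDH1KD HT-1080 cells, 750/well, RPMI + 5% FBS; compound pinned after 2 h settling; 48 h, 37 °C; CellTiter-Glo luminescence; % activity normalised to DMSO and no-cell wells; curves fitted, classed by r2 and efficacy.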
HT1080-NT tox: kills 2HG-producing HT-1080-NT fibrosarcoma cells. HT-1080-NT fibrosarcoma viability, CellTiter-Glo ATP luminescence, 48 h. Potency, µM (highest dose often 46.1 µM), without a hit: top-dose activity, negative = less viability, usual class: cytotoxic. 360,000 tested, 1.6% active. AID 686970;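 note: NT is the 2HG producing partner of a matched IDH1 knockdown line; potency is the fitted concentration of half-maximal effect; 0% = DMSO-treated cells and -100% = media-only wells without cells; nearly all actives have a fitted effect of over 55% in size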
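750 cells/well, RPMI + 5% FBS; 2 h settle, compound pin-transfer, 48 h at 37 degrees C. CellTiter-Glo 10 min RT, luminescence. Normalized to DMSO and media-only wells.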
IL1B secr inh: inflammasome signaling inhibition, IL-1 beta readout; 360,000 tested, 4.7% active; THP-1 LPS/ATP IL-1B secretion, AlphaLISA, 16 h; stronger effect = lower value; AID 743279; activity change, % at 57.5 µM; in the data active = activity change below about -50%; inconclusive = mostly about -30% to -49%
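THP-1 cells pretreated 1 hr with compounds (up to 57.5 uM final), then stimulated with LPS (250 ng/mL final) plus ATP (1.25 mM final); secreted IL-1B measured by AlphaLISA after 16 hr, decreased signal indicating inhibition.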
Active calls of the source: *; ? = inconclusive; / = no result shown; ! = not confirmed by another sample. Unless noted, calls come from the whole dose curve; as a rule, active = well fitted curve in the direction sought with a large enough effect; inconclusive = small, poorly fitted or top-dose-only effect, or another doubt; inactive = no such curve, though single readings can be large; an effect the other way counts as inactive or inconclusive. Unless noted, % is set by controls: 0 for no effect and ±100 for the full control effect.

SMILES	TDP1 cell noCPT	TDP1 cell CPT	uPA generation	HT1080 IDH1KD tx	HT1080-NT tox	IL1B secr inh
CC(C)(C)n1nnnc1CN1CCN(C(c2ccccc2)c2ccccc2)CC1	18.4µM*	?	3.4%	-16.7%	-18.1%	-55.2*
O=C1/C(=C/c2ccncc2)SC(=S)N1Cc1ccccc1	16.4µM*	?	-5.2%	18.4µM*	23.1µM*	-81.7*
Nc1ccn([C@@H]2O[C@H](COS(=O)(=O)O)[C@@H](O)[C@H]2O)c(=O)n1	1.84µM*	9.2µM*	-0.5%	-15.6%	1.3%	20.1
COc1cccc(CC2(CO)CCCN(Cc3cn(C)c4ccccc34)C2)c1 (stereo not drawn)	23.1µM*	20.6µM*	-5.2%	-6.6%	-7.9%	-12.0
COc1cccc(-c2cccc(-c3nc(C(=O)NCCCN4CCOCC4)cc4c3[C@H](CCO)N(S(=O)C(C)(C)C)C4)c2)c1 (stereo partly drawn)	18.4µM*	?	/	-1.0%	-1.3%	-12.6
O=c1cc(Nc2ccc3c(c2)OCCO3)[nH]c(=O)n1C1CCCCC1	16.4µM*	14.6µM*	?	?	?	15.9
CCOc1cc(NCc2ccccc2)c2ncn(C(C)C)c2c1	23.1µM*	?	-4.7%	-19.0%	-25.8%	0.0
COc1ccc(NS(=O)(=O)c2cccc(C(=O)NCc3cccnc3)c2)cc1	-28.7%	-26.4%	-2.1%	-7.5%	-3.6%	15.8
CCc1cccc(N(C)C(N)=Nc2cccc3ccccc23)c1	15µM*!	10.6µM*!	20.4%	17.2%	?	14.7
COc1cc(C2C(C#N)=C(N)Oc3cc(C)oc(=O)c32)cc2c1OCO2 (stereo not drawn)	-16.9%	-17.3%	3.9%	-21.4%	-14.8%	0.0
C=CCOc1cccn2c(N(C=O)Cc3ccc(OC)cc3)c(CC)nc12	11.6µM*	18.4µM*	/	-8.6%	4.5%	44.8
CCC1CCCCN1S(=O)(=O)c1ccc(NC(=O)c2snnc2C)cc1 (stereo not drawn)	?	?	-0.2%	-22.5%	-1.1%	?
O=Cc1c(-c2ccc(Cl)cc2)oc2ccc(O)cc12	?	-4.0%	-2.1%	1.0%	-3.1%	-55.5*
CCOc1ccc(Nc2cc(C)nc(-n3nc(C)cc3C)n2)cc1	0.581µM*	0.461µM*	-5.8%	0.411µM*	?	12.1
CCn1c(SCC(=O)Nc2cccc(C)c2)nc2nc3c(cc2c1=O)COC(C)(C)C3	18.4µM*	25.9µM*	2.3%	13.9%	15.2%	-83.0*
CCOC(=O)c1ccc(NC(=O)N2CCN(c3ccccn3)CC2)cc1	-25.0%	0.2%	2.7%	7.0%	3.7%	3.2
CC(=O)Nc1cc(-c2ccccc2)cn2c(-c3ccc(F)cc3)cnc12	?	?	/	4.0%	-0.6%	?
S=C(NN=Cc1ccccn1)N(Cc1ccccn1)Cc1ccccn1	0.92µM*	0.651µM*	-8.3%	?	-21.3%	58.7
COc1ccc(CNC(=O)c2ccc(NC(=O)C3=CSCCO3)cc2)cc1	13.5%	?	-11.0%	22.3%	12.1%	-6.5
Cc1ccc(N2C(=O)C3C4C=CC(CNC(=S)N5CCN(c6ccccc6)CC5)(O4)C3C2=O)cc1 (stereo not drawn)	18.4µM*	18.4µM*	-0.2%	-2.6%	-11.8%	11.4
C#CCOCCOCCOCCNc1nc(N2CCN(C(=O)CCCCCCCCCCNC(=O)[C@@H](CCSC)n3cc(CCO)nn3)CC2)nc(N2CCN(C(=O)CCCCCCCCCCNC(=O)[C@H]([C@@H](C)CC)n3cc(CCCCN=C(N)N)nn3)CC2)n1	?	?	-22.7%	?	?	-104.1*
COc1cccc(C(=O)Nc2cccc(C(=O)OCc3cc(=O)n4nc(C5CC5)sc4n3)c2)c1	3.66µM*	?	/	/	/	/
S=c1[nH]c(=S)c2[nH]cnc2[nH]1	5.9%	-1.5%	/	/	/	/
